Screens (PubChem)
This is one part of a sample in which hits are shown more often than they occur.
mut p53 react – mutant p53 pathway reactivation; SW480 PUMA-promoter luciferase; hit rate 1.5% among 28,000; activation, % at 9.98 µM; in the data active = activation above about 52%
NOMO-1 viab – STK33 inhibitor candidate reducing NOMO-1 cell viability; NOMO-1 AML viability, CellTiter-Glo luminescence, 72 h; inhibition, % (no concentration beside the values); hit rate 7.5% among 37,000; in the data active = inhibition above about 80%
STK33 kin inh – blocks human STK33 kinase activity | Q9BYT3 | ADP-Glo luminescence, MBP substrate | inhibition, % at 12.5 µM | hit rate 0.44% among 27,000 | AID 2322; in the data active = inhibition above about 20%
Target sequence (Q9BYT3 whole entry, looked up): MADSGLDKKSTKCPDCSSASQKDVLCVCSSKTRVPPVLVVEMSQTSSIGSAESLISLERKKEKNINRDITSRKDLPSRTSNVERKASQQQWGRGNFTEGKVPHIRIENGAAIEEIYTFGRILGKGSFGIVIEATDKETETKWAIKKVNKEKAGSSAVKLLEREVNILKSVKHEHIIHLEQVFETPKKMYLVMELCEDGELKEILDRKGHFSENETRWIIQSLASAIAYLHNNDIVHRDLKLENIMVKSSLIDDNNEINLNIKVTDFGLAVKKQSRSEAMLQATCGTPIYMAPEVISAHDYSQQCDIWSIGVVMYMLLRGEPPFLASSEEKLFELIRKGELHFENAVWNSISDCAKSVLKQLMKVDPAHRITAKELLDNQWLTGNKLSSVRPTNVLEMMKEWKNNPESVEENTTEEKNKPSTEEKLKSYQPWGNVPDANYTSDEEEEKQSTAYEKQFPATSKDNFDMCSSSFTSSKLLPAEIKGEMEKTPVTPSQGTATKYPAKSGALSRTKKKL
ID4 SMM – binders of human ID4 protein. AID 624137. small molecule microarray, Flag-ID4 binding, fluorescence F/B. hit rate 1.2% among 31,000. P47928. calls only; call rule not given here;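 also: a binder raises fluorescence above local background on the spot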
Active calls of the source: *.

Results for C[C@H]1CN([C@@H](C)CO)C(=O)c2cccc(NC(=O)Nc3ccc(F)cc3)c2O[C@H]1CN(C)C(=O)Nc1ccc2c(c1)OCO2 ?
NOMO-1 viab: 8.8

What do the screens show for `Cc1csc(NC(=O)CSc2nc(C34CC5CC(CC(C5)C3)C4)ccc2C#N)n1`?
NOMO-1 viab: 104.6*

How did C[C@@H]1CN([C@H](C)CO)C(=O)c2cccc(NS(=O)(=O)c3ccc(Cl)cc3)c2O[C@@H]1CN(C)C(=O)Nc1ccc(C(F)(F)F)cc1 do in these assays?
mut p53 react: -3.6; NOMO-1 viab: 37.9; ID4 SMM: inactive

Results for C[C@@H]1CN([C@@H](C)CO)C(=O)c2cccc(NC(=O)CCCCCC(=O)Nc3ccccc3N)c2O[C@H]1CN(C)S(=O)(=O)c1ccc(Cl)cc1 ?
NOMO-1 viab: 94.6*

Results for O=C(O)CCSc1nc(-c2ccccc2)c(-c2ccccc2)[nH]1 ?
mut p53 react: -7.4; NOMO-1 viab: -7.1; STK33 kin inh: 0.3; ID4 SMM: active

Results for O=C(O)c1ccccc1Nc1nc(N2CCOCC2)nc(N2CCOCC2)n1 ?
mut p53 react: 55.8*; NOMO-1 viab: 10.8; STK33 kin inh: 0.7; ID4 SMM: inactive

What do the screens show for `C[C@H](CO)N1C[C@H](C)[C@@H](CN(C)C(=O)Nc2ccc(C(F)(F)F)cc2)Oc2ccc(NC(=O)Nc3ccc(F)cc3)cc2C1=O`?
NOMO-1 viab: 19.3; STK33 kin inh: 1.8

Results for C[C@@H]1CN([C@H](C)CO)C(=O)c2cc(-c3ccccc3)cnc2O[C@H]1CN(C)Cc1ccccn1 ?
ID4 SMM: inactive

How did C[C@H](CO)N1C[C@H](C)[C@H](CN(C)Cc2ccc3cccnc3c2)OCc2cn(nn2)CCCC1=O do in these assays?
mut p53 react: -3.1; STK33 kin inh: 4.2; ID4 SMM: inactive

How did CC(C)NC(=O)N(C)C[C@@H]1Oc2ccc(NC(=O)C3CC3)cc2C(=O)N([C@@H](C)CO)C[C@@H]1C do in these assays?
mut p53 react: 5.6; NOMO-1 viab: 4.9; STK33 kin inh: 0.2; ID4 SMM: inactive

How did CC(=O)N(C)C[C@@H]1Oc2ncc(-c3ccccc3C)cc2C(=O)N([C@@H](C)CO)C[C@H]1C do in these assays?
ID4 SMM: inactive

How did COc1cccc2cc(C(=O)Nc3cccc(Cn4cccn4)c3)c(=O)oc12 do in these assays?
mut p53 react: 56.9*; NOMO-1 viab: 15.2; STK33 kin inh: 11.7; ID4 SMM: inactive

Results for COc1ccc(S(=O)(=O)N(C)C[C@@H]2Oc3ccc(NC(=O)CCCN(C)C)cc3C(=O)N([C@H](C)CO)C[C@@H]2C)cc1 ?
mut p53 react: 2.5; NOMO-1 viab: 1.0; ID4 SMM: inactive

Results for C[C@@H]1CN([C@@H](C)CO)C(=O)c2cccc(NC(=O)c3nc4ccccc4s3)c2O[C@@H]1CN(C)S(=O)(=O)c1ccc(Cl)cc1 ?
NOMO-1 viab: 113.1*

What do the screens show for `Cc1ccc(NC(=O)COc2ccc(Br)cc2Cl)c([N+](=O)[O-])c1`?
mut p53 react: 81.9*; NOMO-1 viab: -6.4; STK33 kin inh: -3.0; ID4 SMM: inactive

What do the screens show for `COC(=O)c1ccccc1NC(=O)CSc1nnc(-c2ccco2)n1-c1ccccc1`?
mut p53 react: 3.5; NOMO-1 viab: -23.1; STK33 kin inh: -1.7; ID4 SMM: inactive

Results for CCc1cc(C(=O)OC)c(NC(=O)c2cc(-c3cccnc3)nc3ccc(Br)cc23)s1 ?
mut p53 react: -20.0; NOMO-1 viab: 88.7*; STK33 kin inh: 3.8; ID4 SMM: inactive

Results for Cc1ccc(-c2nc3ccccc3s2)cc1NC(=O)COc1ccc([N+](=O)[O-])cc1 ?
mut p53 react: -3.1; NOMO-1 viab: -21.2; STK33 kin inh: 8.0; ID4 SMM: inactive

What do the screens show for `CCCC(=O)n1nc(-c2ccc(Cl)cc2)nc1NCc1ccco1`?
mut p53 react: 106.7*; NOMO-1 viab: 69.7; STK33 kin inh: -7.8; ID4 SMM: inactive

Results for C[C@@H]1CN([C@H](C)CO)C(=O)c2cccc(NC(=O)CCCCCC(=O)Nc3ccccc3N)c2O[C@@H]1CN(C)CC1CCCCC1 ?
NOMO-1 viab: 118.6*

What do the screens show for `C[C@H](CO)N1C[C@H](C)[C@H](CN(C)Cc2ccc(C(=O)Nc3ccccc3N)cc2)Oc2ccc(NS(C)(=O)=O)cc2CC1=O`?
NOMO-1 viab: 128.8*

Results for COc1ccccc1C(=O)Nc1sc2c(c1C(=O)NCc1ccco1)CCCC2 ?
mut p53 react: -15.3; NOMO-1 viab: 91.1*; STK33 kin inh: 3.8; ID4 SMM: inactive

How did C[C@H](CO)N1C[C@H](C)[C@H](CN(C)Cc2ccc(C(=O)Nc3ccccc3N)cc2)Oc2c(NC(=O)Nc3ccc(F)cc3)cccc2C1=O do in these assays?
NOMO-1 viab: 97.1*

Results for Cc1noc(C)c1NC(=O)Nc1ccc2c(c1)CC(=O)N([C@H](C)CO)C[C@H](C)[C@H](CN(C)Cc1ccc(C(=O)Nc3ccccc3N)cc1)O2 ?
NOMO-1 viab: 136.7*

What do the screens show for `O=S(=O)(N[C@@H]1CCCN(Cc2cccc(OCCO)c2)C1)c1cc(Cl)ccc1Cl`?
STK33 kin inh: 1.4; ID4 SMM: active

Results for COc1ccc(C(=O)CC2(O)C(=O)N(Cc3ccccc3)c3ccc(Br)cc32)cc1[N+](=O)[O-] (stereo unspecified) ?
mut p53 react: -4.6; NOMO-1 viab: 110.6*; STK33 kin inh: -3.8; ID4 SMM: inactive

How did CCCc1cc(=O)[nH]c(SCC(=O)Nc2ccc(Cl)c(Cl)c2)n1 do in these assays?
mut p53 react: 3.4; NOMO-1 viab: 37.9; STK33 kin inh: 0.3; ID4 SMM: inactive

How did COC(=O)c1ccccc1NC(=O)c1ccc(COc2ccccc2)o1 do in these assays?
mut p53 react: 102.6*; NOMO-1 viab: 9.2; STK33 kin inh: 4.3; ID4 SMM: inactive

How did Cc1cccc(NC(=O)CSc2nc(-c3ccccc3)c(-c3ccccc3)[nH]2)c1C do in these assays?
mut p53 react: -9.0; NOMO-1 viab: 29.4; STK33 kin inh: -0.3; ID4 SMM: inactive

What do the screens show for `C[C@H]1CCCCO[C@@H](CN(C)C)[C@@H](C)CN([C@@H](C)CO)C(=O)c2cc(NS(=O)(=O)c3cn(C)cn3)ccc2O1`?
mut p53 react: 0.3; ID4 SMM: inactive

How did C[C@@H]1CN([C@@H](C)CO)C(=O)c2cc(NC(=O)NC3CCCCC3)ccc2O[C@@H]1CN(C)Cc1ccc(C(=O)Nc2ccccc2N)cc1 do in these assays?
NOMO-1 viab: 107.0*
